# E coli growth-1: bacterial growth inhibition, counter-screen for AddAB inhibitors. E. coli V3065 growth, OD600 absorbance, 18 h. inhibition, % at 11.9 µM. 330,000 compounds, 0.27% hits;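 active means inhibition above the campaign's mean inhibition across all tested compounds plus 3 SD, cut at about 9.9% in these data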;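 further: uninfected addAB+ strain grown without phage in ampicillin broth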
# E coli growth-2: blocks Escherichia coli growth; 330,000 compounds, 0.21% hits; OD600 absorbance (no concentration beside the values); AID 1053175; OD600, 23 h; active compounds read low;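 active means OD600 absorbance below the run mean of sample wells minus 3.6 SD, in any replicate, cut at about 0.56 in these data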
# Tat export inh: E. coli Tat transport inhibition | E. coli MC4100 TorA-mCherry Tat export, fluorescence | 340,000 compounds, 0.036% hits | inhibition, % at 10 µM | AID 488895;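 active means mean replicate inhibition at least 50% and at least half of replicates individually reaching 50%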;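 further: exported cargo escapes ClpAP degradation while cytoplasmic cargo is degraded and loses fluorescence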
# AddAB inh: less growth of phage-infected E. coli with AddAB. E. coli expressing H. pylori AddAB, absorbance growth. inhibition, % at 11.9 µM. 330,000 compounds, 0.29% hits; in the data active means inhibition above about 12%
# phage Ecoli inh: E. coli growth loss with phage present; growth absorbance; 360,000 compounds, 0.26% hits; AID 651602; inhibition, % at 11.9 µM; in the data active means inhibition above about 11%
# Hits are given with their value; - = inactive; . = no result shown. Compounds with a hit are over-represented: about 0.5% of the library has one in this group of screens.
SMILES,E coli growth-1,E coli growth-2,Tat export inh,AddAB inh,phage Ecoli inh
CNS(=O)(=O)c1cccc(C(=O)OCC(=O)Nc2ccc(Cl)cc2F)c1,-,-,-,-,-
COCCn1c(SCC(=O)NCc2ccc3c(c2)OCO3)nnc1C(C)C,-,-,-,-,-
COc1ccccc1CN1C(CC(=O)O)c2cc(F)ccc2S1(=O)=O (stereo not drawn),.,-,.,.,.
C=CC1c2cc(C)ccc2N(S(=O)(=O)c2ccc(C)cc2)C(c2ccccc2C(F)(F)F)C1(C#N)C#N (stereo not drawn),.,-,.,.,.
O=C(CCN1CCCCC1)NNC(=S)NC(=O)c1ccc(Br)cc1,-,-,-,-,-
O=C(Nc1cccs1)Nc1ccc(Br)cc1F,-,0.49,-,-,-
CN(C)c1ccc(/C=N\NC(=S)SCN2C(=O)C3CCC(C)(C2=O)C3(C)C)cc1 (stereo not drawn),14.6,.,-,-,-
O=C(Nc1cccnc1)c1ccco1,-,-,-,-,-
CN1CCN(C2=Cc3cc(Cl)ccc3Sc3cc(F)ccc32)CC1,-,0.36,-,-,-
CCC(C)C(C(=O)NCCCCCCCCCCC(=O)N1CCNCC1)n1cc(CCCCN=C(N)N)nn1 (stereo not drawn),.,-,.,.,.
CCOc1ccc(Nc2nc(NCC3CCCO3)c3ccccc3n2)cc1 (stereo not drawn),-,0.491,-,-,-
COc1ccc(-c2nn(-c3ccccc3)cc2C=CC(=O)N2CCOCC2)cc1[N+](=O)[O-],.,-,.,.,.
O=C(CCN1CCOCC1)NNC(=S)NC(=O)c1ccc(Br)cc1,-,0.47,-,-,-
O=c1c2ccccc2nc(/C=C/c2ccc([N+](=O)[O-])cc2)n1CCCO,-,-,-,-,-
O=C(NCc1cccnc1)Nc1ccc(Cl)c(Cl)c1,-,-,-,-,-
Cc1ccc(C(=O)N/N=C\c2ccc(-c3ccc([N+](=O)[O-])cc3)o2)cn1,-,.,-,-,-
O=C(/C=C/c1ccccc1)NC(=S)NNC(=O)c1cnccn1,11.3,.,-,-,-
Cc1cc(C)c(S(=O)(=O)/N=C2/C=C(Sc3ncn[nH]3)C(=O)c3ccccc32)cc1C,-,.,-,-,11
CCC(=O)[C@@]1(C)C(C)CC2C3CCC4=CC(=O)C=C[C@]4(C)C3C(O)C[C@@]21C (stereo partly drawn),.,-,.,.,.
O=C(NN=Cc1ccc([N+](=O)[O-])o1)C1CC1,.,0.065,.,.,.
c1ccc2c(NCCCN3CCOCC3)c3ccccc3nc2c1,10.5,-,.,15.0,-
COc1ccc2cc(C(=O)C3CCCN(C(=O)Cc4c(C)noc4C)C3)ccc2c1 (stereo not drawn),-,0.544,-,-,-
CN(C)C=Cc1onc(-c2c(F)cccc2Cl)c1C#N,.,-,.,.,.
CC1CN(C(C)CO)C(=O)c2cc(NC(=O)Nc3ccc4c(c3)OCO4)ccc2OC1CN(C)S(=O)(=O)c1cn(C)cn1 (stereo not drawn),.,-,.,.,.
Oc1c(Cl)cc(Cl)cc1CNc1nc2ccccc2[nH]1,-,0.42,-,-,-
SMILES,E coli growth-1,E coli growth-2,Tat export inh,AddAB inh,phage Ecoli inh
Cc1cccc(N2C(=O)CS/C2=N\NC(=O)c2ccc(Br)cc2)c1C,13,.,-,-,-
C[n+]1c2n(c3ccccc31)N=C(c1ccccc1)CS2,-,-,-,-,-
N#CC(=NNc1ccc(Cl)cc1)C(N)=S,.,0.45,.,.,.
CC12CCC(C(=O)N(CSC(=S)NN=Cc3ccccc3)C1=O)C2(C)C (stereo not drawn),.,-,.,.,.
C=C[C@]1(C)CC1C(NP(=O)(c1ccccc1)c1ccccc1)c1ccccc1 (stereo partly drawn),.,-,.,.,.
COc1ccc(C(=O)NNC(=S)NC(=O)/C=C/c2cccs2)cc1,-,-,-,-,-
COc1cccc(C=Nn2cnc3cc(C)c(C)cc32)c1OC,.,-,.,.,.
CC(C(=O)Nc1ccc2ccccc2c1)C1C[C@]1(C)C(NC(=O)c1cccnc1)c1ccccc1 (stereo partly drawn),.,-,.,.,.
CC(=O)NCc1ccc(C(=O)CCl)cc1,-,0.51,-,-,-
Cc1cc(SCC(=O)NN=Cc2ccc(O)cc2O)c(C)cc1Br,.,-,.,.,.
CCCSc1ccc(C2C3C(=O)N(CC)C(=O)C3[C@]3(C(=O)OC)CCCCN23)cc1 (stereo partly drawn),.,-,.,.,.
CCn1cc(C(=O)O)c(=O)c2cnc(N3CCN(C(=S)NC(=O)c4ccc(Br)cc4)CC3)nc21,-,0.46,.,-,.
O=C(Nc1cccnc1)C(N=Nc1cccnc1)=C(O)c1ccccc1,.,-,.,.,.
O=C1C=C(c2ccc(F)cc2OCc2ccccc2)CC(c2ccc(F)cc2)C1 (stereo not drawn),.,-,.,.,.
O=C(Nc1nc2ccccc2s1)c1ccc([N+](=O)[O-])o1,-,-,-,-,-
CCCCCC(=O)NNC(=S)NC(C)=O,-,0.475,-,-,-
Cc1c(-n2c(SCC(C)C)nc3ccccc3c2=O)c(=O)n(-c2ccccc2)n1C,-,0.391,-,-,-
CC(=O)n1cc(C2C=C(C(N)=O)OC(OCc3ccc(CO)cc3)C2)c2ccccc21 (stereo not drawn),.,-,.,.,.
CCCCCCCC(=O)N1CCN(c2cc3c(cc2F)c(=O)c(C(=O)O)cn3CC)CC1,.,0.097,-,.,-
CCn1cc(C(=O)O)c(=O)c2cnc(N3CCNCC3)nc21,103,.,.,102,.
CCOc1ccc(Nc2c3ccccc3nc3ccccc23)cc1,-,0.516,-,-,-
NC(=S)n1[nH]c(-c2ccc([N+](=O)[O-])cc2)c(N=Nc2ccc(O)cc2)c1=O,17,-,-,-,-
COc1ccc(/C=N\NC(=S)SCN2C(=O)C3CCC(C)(C2=O)C3(C)C)cc1 (stereo not drawn),11.1,.,-,-,-
CCCCCCC(C(C)O)n1cnc2c(N)ncnc21 (stereo not drawn),.,-,.,.,.
C[n+]1c2n(c3ccccc31)N=C(c1ccc(-c3ccccc3)cc1)CS2,-,0.3,-,-,-
SMILES,E coli growth-1,E coli growth-2,Tat export inh,AddAB inh,phage Ecoli inh
CCCCCCCCC(=O)N1CCN(c2cc3c(cc2F)c(=O)c(C(=O)O)cn3CC)CC1,-,0.415,-,-,-
CCOC(=O)C1C2COc3ccc(Cl)cc3C2N2C(=O)c3ccccc3NC(=O)[C@@]12C (stereo partly drawn),.,-,.,.,.
O=S1(=O)CCOCC(Cc2ccccc2)N1Cc1ccc(Cl)cc1 (stereo not drawn),.,-,.,.,.
COc1ccc(C2C=CCN(C(=O)c3ccc(C)cc3)C(C)C(=O)N2Cc2ccc(F)cc2)cc1 (stereo not drawn),.,-,.,.,.
CCN1/C(=C/c2ccc3cc(C)ccc3[n+]2CC)Sc2cc(C)ccc21,.,0.351,-,.,-
O=Nc1c(O)c2ccccc2c2ccccc12,-,-,-,-,11.0

# Source: PubChem (several laboratories)
